Bioassay records from PubChem.
Pf apPOL block – Pf-apPOL inhibitors, biochemical, fluorescence | Recombinant Pf-apPOL, molecular beacon fluorescence, 1.5 h | inhibition, % at 10 µM | actives 0.25% (n = 210,000) | AID 1794808, 2022 | Plasmodium falciparum apicoplast DNA polymerase (apPOL)
mHTT CaM bind – mutant huntingtin-calmodulin interaction inhibitors – biochemical, AlphaScreen, primary screen. P42858. AlphaScreen His-mHTT/GST-CaM binding, luminescence. inhibition, % at 15 µM. actives 3.6% (n = 190,000). AID 1671202, 2021
Each line names hits and unclear results; the compound was inactive in the other large screens; ! = not active in a repeat. A selection: hits, their analogues and other compounds. The true share with any hit is near 3.5%. Rule as the data show it: active = inhibition above about 50%; inactive = the rest.

Cc1cc(C)c(NC(=O)C(=O)NCCC(O)C(C)(C)C)c(C)c1 (stereo not given)	none
CCOc1ccc(NC(=O)c2cc(Cl)ccc2Cl)c([N+](=O)[O-])c1	none
O=C(CN1CCN(c2ccccc2)CC1)Nc1cc(Cl)ccc1Cl	none
O=C(/C=C/c1ccccc1)NC(NC1CCCCC1)C(Cl)(Cl)Cl (stereo not given)	Pf apPOL block 112.5
COc1ccc(C(=O)N2CCC(n3c(=O)oc4c(C)cc(C)cc43)CC2)cc1	none
COc1ccc(Nc2nc(-c3cccnc3)nc3ccccc23)cc1	mHTT CaM bind 54.4
CC(C)(C)n1nc2c(c1NC(=O)CCc1ccccc1)CSC2	none
Cc1ccc(C2C=C(c3cccc(Br)c3)Nc3ncnn32)cc1 (stereo not given)	none
OCCSc1nnc(COc2ccc(Br)cc2)n1-c1ccccc1	mHTT CaM bind 57.3
Nc1cc2c(cc1[N+](=O)[O-])OCO2	none
O=C(Nc1ccc(F)c(F)c1)c1ccc(F)c(S(=O)(=O)NCCc2ccc(Cl)cc2)c1	mHTT CaM bind 50
COc1ccc(CCNC(=O)Nc2cc(F)c(F)cc2Cl)cc1OC	none
Fc1ccc(-c2n[nH]c(C3CCCN(Cc4ccoc4)C3)n2)cc1 (stereo not given)	none
CCCn1cc2c3c(cccc31)CN(C(=O)Nc1cccc(OC)c1)CC2	none
COc1ccc(C(=O)NC(Nc2ccc(Br)cc2)C(Cl)(Cl)Cl)cc1 (stereo not given)	none
CCCSc1nnc2c(n1)OC(c1ccco1)Nc1ccc(Br)cc1-2 (stereo not given)	mHTT CaM bind 53.0
Cc1ccc2[nH]cc(CCN3CC(C(=O)Nc4ccc5c(c4)OCO5)CC3=O)c2c1 (stereo not given)	none
Cc1cc(C)n(CCNC(=O)C(=O)Nc2ccc3c(c2)N(S(C)(=O)=O)CCC3)n1	none
CC(=O)N1CCC2(CC1)N=C(c1ccc(F)cc1)CC(c1cc(Cl)ccc1O)N2 (stereo not given)	none
COc1cc(OC)cc(-n2nc(C(=O)Nc3cccc(C(F)(F)F)c3)c3ccccc3c2=O)c1	none
CC(C)C(=O)NC(c1cccc([N+](=O)[O-])c1)c1ccc2cccnc2c1O (stereo not given)	mHTT CaM bind 100
CN1CCCc2cc(C(=O)NC3CCCCCC3)sc21	none
Cn1c(SCC(=O)c2ccc3c(c2)CCCC3)nc2ccccc2c1=O	none
O=C(c1cccc2[nH]ccc12)N1CCC2(CC1)NC(=O)N(Cc1ccc(Cl)cc1)C2=O	none
c1ccc(C2CCC(NCCc3c[nH]c4ccccc34)CC2)cc1 (stereo not given)	mHTT CaM bind 77
COc1cccc(C(=O)N2CCC(CCOc3ccccc3)CC2)c1	none
O=C(NCCSCc1ccccc1Cl)c1cccs1	none (no result: mHTT CaM bind)
COc1ccc(C2C(C#N)=C(N)Oc3n[nH]c(C)c32)cc1COc1ccccc1[N+](=O)[O-] (stereo not given)	none
CC(=O)Nc1nc(C)c(-c2csc(Nc3ccc([N+](=O)[O-])cc3)n2)s1	none
Nc1nnc(SCC(=O)Nc2ccc3c(c2)OCO3)s1	none (no result: mHTT CaM bind)
COc1cccc(NC2=C(NCCO)C(=O)c3ccccc3C2=O)c1	none
CN(CCCNC(=O)C1CCCN(c2ccc(N3CCOCC3)nn2)C1)c1ccccc1 (stereo not given)	mHTT CaM bind 54.7
O=C(NCc1ccc(C(F)(F)F)cc1)C1CCN(c2cncnc2N2CCCC2)CC1	mHTT CaM bind 83
N#Cc1ccc([N+](=O)[O-])s1	none (no result: mHTT CaM bind)
CC(C)N1C(=O)C(C)(C(=O)Nc2ccc(F)c(Cl)c2)Oc2cccnc21 (stereo not given)	mHTT CaM bind 100
COc1ccc(Cl)cc1C(=O)Nc1cccc([N+](=O)[O-])c1C	none
COc1ccc(C(=S)NN)cc1	mHTT CaM bind 58.2 (no result: Pf apPOL block)
CCSc1nccc(=O)[nH]1	none
Cn1cc(C(c2ccco2)c2cn(C)c3ccccc23)c2ccccc21	mHTT CaM bind 58.0
CCCc1cc2c(=O)c(-c3ccc4c(c3)OCCO4)c(C)oc2cc1OC(=O)N(C)C	none
CCN1C(=O)/C(=C2\C=Cc3ccccc3N2CC)SC1=Nc1ccc(OC)cc1	mHTT CaM bind 55.0
Cc1ccc(-c2ccc(C=C3C(=O)OC(C)(C)OC3=O)o2)cc1	none
C(=Cc1ccccc1)CN1CCN(c2c3c(nc4ncnn24)CCCC3)CC1	mHTT CaM bind 73
O=C(O)c1ccc2c(c1)C1C=CCC1C(c1ccccc1Br)N2 (stereo not given)	none
CCOC(=O)N1CCC2(CC1)N=C(c1cc(Cl)ccc1O)CC(c1ccccc1)N2 (stereo not given)	none
CCOc1ccccc1C1CC(c2ccccc2)Nc2ncnn21 (stereo not given)	none
COc1ccccc1C1C2=C(CC(C)(C)CC2=O)NC2=C1C(=O)CC(C)(C)C2	none
COc1ccc(Cl)cc1C(=O)NCCS(=O)(=O)N1CCN(c2ncccn2)CC1	none
C/C=C(\C)CN1CCN(C/C=C/c2ccccc2)CC1	none
CCCC(=O)NC(c1ccc(OC)c(OC)c1)c1cc(Cl)c2cccnc2c1O (stereo not given)	none
Cc1cc(OCC(=O)N2CCCCC2)nc(-c2ccc(Cl)cc2)n1	none
c1ccc2c(N3CCOCC3)nc(-c3ccncc3)nc2c1	mHTT CaM bind 61!
COc1cc(-c2c(C#N)c(N)nc(SC)c2C#N)cc(OC)c1OC	none
S=c1[nH]nc(C2CCCCC2)n1/N=C\C=C\c1ccco1	none (no result: Pf apPOL block)
COc1ccccc1NC(=O)CN1CCC2(CC1)N=C(c1ccc(Cl)cc1)C(=O)N2	none
CCOc1ccc(S(=O)(=O)N=C2C=C(Nc3ccc(OC)cc3)C(=O)c3ccccc32)cc1	mHTT CaM bind 89
O=C(N/C(=C\c1ccc(Br)cc1)c1nc2ccccc2o1)c1ccco1	mHTT CaM bind 93.8
O=C(CS(=O)(=O)c1ccc(F)cc1)Nc1nc(-c2cccnc2)cs1	none
CCC(=O)N1CCc2sc(S(=O)(=O)NCc3cccc(C)c3)cc2C1	none
O=C1CC(Nc2ccc(F)cc2)C(=O)N1c1cccc(Cl)c1 (stereo not given)	none
CC(=O)Nc1c2c(nn1-c1ccc([N+](=O)[O-])cc1)CSC2	none
O=C(O)c1cc([N+](=O)[O-])ccc1Sc1cccs1	none (no result: mHTT CaM bind)
C=CCN1N=C(NC(=O)c2cccc(Br)c2)SC=C1c1ccccc1	mHTT CaM bind 55.0
COCCn1cc2c3c(cccc31)CN(C(=O)c1cc(F)cc(F)c1)CC2	none
COc1ccc(C2CC(c3ccccc3O)=NC3(CCN(C(C)=O)CC3)N2)cc1OC (stereo not given)	mHTT CaM bind 51
CC(CN1CCC(C(=O)N2CCCC2)CC1)c1ccccc1 (stereo not given)	none
CC(=O)N1N=C(c2ccc([N+](=O)[O-])cc2)CC1c1ccccc1 (stereo not given)	none
COc1ccc(NC(=O)CCC2CCCN(c3cc(NC4CC4)ncn3)C2)c(OC)c1 (stereo not given)	mHTT CaM bind 60
O=C(O)c1ccccc1Nc1cc(N2CCOCC2)c2noc3c2c1C(=O)c1ccccc1-3	none
COc1ccc(NC(NC(=O)c2ccc(Cl)cc2)C(Cl)(Cl)Cl)cc1 (stereo not given)	mHTT CaM bind 57.0
